Reference: PubChem BioAssay
A number with no mark means an inactive call. The rule behind the calls is not given here.

The molecules below were run against Pantothenate synthetase (Mycobacterium tuberculosis (strain ATCC 25618 / H37Rv)) (UniProt P9WIL5) (assay: Recombinant Mtb pantothenate synthetase (PanC) inhibitors, coupled enzyme, confirmatory (AID 375;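 note: 0% = full reaction with vehicle and 100% = no enzyme background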)). Conditions: coupled enzyme assay; at 10 µM, active compounds read high.
Sequence of Pantothenate synthetase (Mycobacterium tuberculosis (strain ATCC 25618 / H37Rv)) (P9WIL5 whole entry, looked up): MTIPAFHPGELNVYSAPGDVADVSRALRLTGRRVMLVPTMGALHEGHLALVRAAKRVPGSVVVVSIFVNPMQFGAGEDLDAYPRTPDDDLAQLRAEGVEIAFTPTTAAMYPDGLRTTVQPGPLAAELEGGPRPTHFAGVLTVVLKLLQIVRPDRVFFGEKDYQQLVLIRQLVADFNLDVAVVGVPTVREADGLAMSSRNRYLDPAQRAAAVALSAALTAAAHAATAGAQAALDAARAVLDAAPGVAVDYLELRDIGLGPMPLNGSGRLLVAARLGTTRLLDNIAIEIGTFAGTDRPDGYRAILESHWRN

`Cc1nc2sccn2c(=O)c1CCN1CCC(=C(c2ccccc2)c2ccc(F)cc2)CC1` was tested. Which inhibition did it give?
The inhibition was 3%.

Which inhibition does the source give for `CCCCOc1ccc(OCCCN2CCOCC2)cc1` here?
The inhibition was 2%.

`CN1CCCN(C(=O)c2cc(=O)[nH]c3ccccc23)c2nc3ccccc3nc21` was tested. Which inhibition did it give?
Its inhibition is 0%.

Which inhibition does the source give for `CNC(=O)CSc1nnc(-c2cccc(S(=O)(=O)N3CCOCC3)c2)n1-c1ccc(F)cc1` here?
The inhibition was 0%.

`CCCC1O[C@@H]2C[C@H]3[C@@H]4CCC5=CC(=O)C=C[C@]5(C)[C@H]4[C@@H](O)C[C@]3(C)[C@]2(C(=O)CO)O1` (some centres undefined) was tested. Which inhibition did it give?
Its inhibition is 4%.

`COCCCNC(=O)c1ccc2c(c1)OCO2` was tested. Which inhibition did it give?
The inhibition was 1%.

With `COc1ccc(C(=O)Nc2ccc(S(=O)(=O)Nc3onc(C)c3C)cc2)cc1` as the molecule, how does the inhibition read?
The inhibition was 1%.

Which inhibition does the source give for `CCOC(=O)N1CCC(n2c(SCC(=O)NCc3ccco3)nc3ccsc3c2=O)CC1` here?
The inhibition was 0%.

For `CCC1(c2ccc(F)cc2)NC(=O)N(CC(=O)c2ccc[nH]2)C1=O` (centres undefined), which inhibition is on record?
Its inhibition is 0%.

With `c1ccc(CCc2nn3c(Cn4cnc5ccccc54)nnc3s2)cc1` as the molecule, how does the inhibition read?
Its inhibition is 5%.

Which inhibition does the source give for `Nc1[nH]nc2nc(N3CCCC3)nc(-c3ccccc3)c12` here?
The inhibition was 0%.

For `O=S1(=O)Nc2c(ccc3cccnc23)-c2ccccc21`, which inhibition is on record?
Its inhibition is 0%.

With `CC1=C(C(=O)N2CCCCC2)C2(CCC(C)CC2)OC1=O` (centres undefined) as the molecule, how does the inhibition read?
The inhibition was 12%.

Which inhibition does the source give for `Cn1cccc1-c1cc(C(=O)O)[nH]n1` here?
The inhibition was 0%.

With `Nc1c(N2CCCCC2)c(=O)[nH]c(=O)n1-c1ccccc1` as the molecule, how does the inhibition read?
Its inhibition is 0%.

How did the inhibition turn out when `Cc1nc2c(o1)CCc1ccccc1C2O` (centres undefined) was run?
The inhibition was 0%.

With `CC1CCC2C(C1)c1sc(=O)[nH]c1SC2(C)C` (centres undefined) as the molecule, how does the inhibition read?
Its inhibition is 2%.

How did the inhibition turn out when `CCCCn1nnnc1NCc1cccs1` was run?
The inhibition was 0%.

How did the inhibition turn out when `C=CCn1c(SCC(=O)Nc2ccccc2OC)nnc1-c1ccco1` was run?
The inhibition was 4%.

With `CC(C)COC(=O)C1C2C=CC3(CN(C(C)c4ccc(Br)cc4)C(=O)C13)O2` (centres undefined) as the molecule, how does the inhibition read?
The inhibition was 8%.

Which inhibition does the source give for `O=C(O)Cn1cc2c(n1)CCCC2` here?
The inhibition was 0%.

`CCn1cc(C(=O)NCCN(C)CCc2ccccc2)c(=O)c2cc(S(=O)(=O)N(C)C)ccc21` was tested. Which inhibition did it give?
Its inhibition is 4%.

For `O=C(CSc1nnc(-c2ccccn2)n1Cc1ccccc1)N1CCCC1`, which inhibition is on record?
The inhibition was 0%.

`CCS(=O)(=O)N1CCC(C(=O)N2CCOCC2)CC1` was tested. Which inhibition did it give?
Its inhibition is 2%.

For `Nc1nnc(Cc2ccc(Cl)cc2)s1`, which inhibition is on record?
Its inhibition is 4%.

How did the inhibition turn out when `CC(=O)c1c(C)oc2ccc(NS(=O)(=O)c3ccc(O)c(C(=O)O)c3)cc12` was run?
Its inhibition is 4%.

Which inhibition does the source give for `O=C(c1cccs1)N1CCc2ccccc21` here?
The inhibition was 0%.

With `c1ccc2c(c1)CNC1(CCCCC1)C2` as the molecule, how does the inhibition read?
The inhibition was 3%.

Which inhibition does the source give for `CCC(=O)N1CCc2cc(S(=O)(=O)CCC(=O)Nc3ccc(F)c(F)c3)ccc21` here?
The inhibition was 0%.

For `CCS(=O)(=O)c1nc2ccccc2n1CC(=O)N1CCOCC1`, which inhibition is on record?
The inhibition was 0%.

With `COc1ccc(S(=O)(=O)NCc2ccco2)cc1-c1nnc2c3ccccc3c(C)nn12` as the molecule, how does the inhibition read?
The inhibition was 8%.

With `CCOc1ccc(Nc2nc(Cc3nnc(SCC(N)=O)o3)cs2)cc1` as the molecule, how does the inhibition read?
The inhibition was 0%.

For `O=C(CSc1nnc(COc2ccc(Cl)cc2)o1)OC1CCCCC1`, which inhibition is on record?
The inhibition was 0%.

`O=C(CCc1nc2ccccc2[nH]1)Nc1ccc2c(c1)OCO2` was tested. Which inhibition did it give?
The inhibition was 0%.

How did the inhibition turn out when `Cc1cccc(N(CC(=O)N2CCCC2)S(=O)(=O)c2ccccc2)c1C` was run?
Its inhibition is 0%.

`CCOc1ccc(-n2cc(C(=O)Nc3cccc(C)n3)c3cc(OC)c(OC)cc3c2=O)cc1` was tested. Which inhibition did it give?
Its inhibition is 1%.

For `CCc1ccccc1OCCCCN1CCCC1`, which inhibition is on record?
Its inhibition is 0%.

`COCCn1c(=O)[nH]c2cc(C(=O)NCc3cccnc3)ccc2c1=O` was tested. Which inhibition did it give?
Its inhibition is 2%.

How did the inhibition turn out when `CCSc1nnc(NC(=O)c2nn(C(C)C)c(=O)c3ccccc23)s1` was run?
Its inhibition is 1%.
